Source: the supplement of paper PMC10849652
The full data set covers some 8,800 targets. This sample favours those with a hit. About 0.5% of all pairs of compound and target were hits.

Columns and labels:
Experiment in all cases: log2 fold change, soluble protein after heating vs DMSO (PISA); higher = thermal stabilisation; K562 lysate, 10 uM; active = over 0.2 and 3.5 SD of the protein, either way, in both replicates (recomputed)
vemurafenib = compound: CCCS(=O)(=O)Nc1ccc(F)c(C(=O)c2c[nH]c3ncc(-c4ccc(Cl)cc4)cc23)c1F [vemurafenib]
Method in brief: (§1)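 The values are log-two fold changes in thermal stability compared with solvent controls and come from duplicates. They were obtained by TMTpro 16plex LC-MS/MS, with channel sums equalised, on the supernatant after 21,000xg for 90 min. That supernatant came from crude K562 extract at 1 mg/mL protein treated with 10 μM compound for 30 min, heated for 3 min across 48°C-58°C, pooled and brought to 0.5% NP-40 at 4°C.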

[1] = compound: CCCS(=O)(=O)Nc1ccc(F)c(C(=O)c2c[nH]c3ncc(Cl)cc23)c1F
Method in brief: as §1

barasertib = compound: CCN(CCCOc1ccc2c(Nc3cc(CC(=O)Nc4cccc(F)c4)[nH]n3)ncnc2c1)CCOP(=O)(O)O [barasertib]
Method in brief: as §1

[2] = compound: CC[C@@H]1C(=O)N(C)c2cnc(Nc3ccc(C(=O)NC4CCN(C)CC4)cc3OC)nc2N1C1CCCC1
Method in brief: as §1

volasertib = compound: CC[C@@H]1C(=O)N(C)c2cnc(Nc3ccc(C(=O)N[C@H]4CC[C@H](N5CCN(CC6CC6)CC5)CC4)cc3OC)nc2N1C(C)C [volasertib]
Method in brief: as §1

[3] = compound: CCn1c(C(=O)N(C2CC2)C2CC2)cc2c3c(ncn3C)c(Nc3cc(C)n(C)n3)nc21
Method in brief: as §1

[4] = compound: CCn1cc(-c2ccnc3[nH]c(-c4cccc(CN(C)C)c4)cc23)c(-c2ccc(NC(=O)N(C)C)cc2)n1
Method in brief: as §1

[5] = compound: CN1CCC(CNc2ccc3ncc(-c4cccc(OC(F)(F)F)c4)n3n2)CC1
Method in brief: as §1

saracatinib = compound: CN1CCN(CCOc2cc(OC3CCOCC3)c3c(Nc4c(Cl)ccc5c4OCO5)ncnc3c2)CC1 [saracatinib]
Method in brief: as §1

sotrastaurin = compound: CN1CCN(c2nc(C3=C(c4c[nH]c5ccccc45)C(=O)NC3=O)c3ccccc3n2)CC1 [sotrastaurin]
Method in brief: as §1

alvocidib = compound: CN1CC[C@H](c2c(O)cc(O)c3c(=O)cc(-c4ccccc4Cl)oc23)[C@H](O)C1 [alvocidib]
Method in brief: as §1

Tubastatin A = compound: CN1CCc2c(c3ccccc3n2Cc2ccc(C(=O)NO)cc2)C1 [Tubastatin A]
Method in brief: as §1

[6] = compound: CNC(=O)C1=CC=CC=C1NC2=NC(=NC=C2Cl)NC3=C(C=C(C=C3)N4CCOCC4)OC
Method in brief: as §1

defactinib = compound: CNC(=O)c1ccc(Nc2ncc(C(F)(F)F)c(NCc3nccnc3N(C)S(C)(=O)=O)n2)cc1 [defactinib]
Method in brief: as §1

[7] = compound: CNc1nc(-c2ccc3c(N)n[nH]c3c2)cc(N2C[C@@H](C(=O)NC3CCCCC3)CC[C@H]2C)n1
Method in brief: as §1

encorafenib = compound: COC(=O)N[C@@H](C)CNc1nccc(-c2cn(C(C)C)nc2-c2cc(Cl)cc(NS(C)(=O)=O)c2F)n1 [encorafenib]
Method in brief: as §1

[8] = compound: COC(=O)[C@H](CCSC)NC(=O)C1=C(C=C(C=C1)NC[C@H](CS)N)C2=CC=CC=C2
Method in brief: as §1

alisertib = compound: COc1cc(Nc2ncc3c(n2)-c2ccc(Cl)cc2C(c2c(F)cccc2OC)=NC3)ccc1C(=O)O [alisertib]
Method in brief: as §1

[9] = compound: COc1cc2nc(-c3cc(F)ccc3O)nc(N[C@@H]3CNC[C@H]3C(C)(C)O)c2cc1OC
Method in brief: as §1

gefitinib = compound: COc1cc2ncnc(Nc3ccc(F)c(Cl)c3)c2cc1OCCCN1CCOCC1 [gefitinib]
Method in brief: as §1

Measured: log2 fold change

TPST2 (UniProt O60704)
inactive: vemurafenib 0.053 | [1] 0.009 | barasertib 0.097 | [2] 0.075 | volasertib -0.024 | [3] -0.011 | [5] 0.188 | saracatinib 0.011 | sotrastaurin 0.065 | alvocidib -0.107 | Tubastatin A 0.059 | [6] 0.041 | defactinib -0.038 | [7] -0.02 | encorafenib 0.03 | [8] -0.049 | alisertib 0.478 | [9] 0.025 | gefitinib 0.072
active: [4] -0.851

TRMT10A (UniProt Q8TBZ6)
Sequence of UniProt Q8TBZ6 (Q8TBZ6 whole entry, looked up): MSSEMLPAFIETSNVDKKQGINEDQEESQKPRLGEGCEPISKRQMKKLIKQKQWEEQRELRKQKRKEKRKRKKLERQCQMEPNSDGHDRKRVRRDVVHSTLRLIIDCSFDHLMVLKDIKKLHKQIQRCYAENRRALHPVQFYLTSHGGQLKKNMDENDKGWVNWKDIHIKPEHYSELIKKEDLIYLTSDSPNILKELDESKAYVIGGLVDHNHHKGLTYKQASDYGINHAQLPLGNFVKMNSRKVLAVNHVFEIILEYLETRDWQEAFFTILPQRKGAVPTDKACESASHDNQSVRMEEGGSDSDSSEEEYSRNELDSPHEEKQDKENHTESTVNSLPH
inactive: vemurafenib 0.005 | [1] -0.025 | barasertib -0.08 | [2] 0.118 | volasertib -0.014 | [3] -0.005 | [4] -0.027 | [5] 0.029 | saracatinib -0.014 | sotrastaurin 0.006 | alvocidib 0.003 | Tubastatin A -0.008 | [6] 0.095 | defactinib -0.01 | [7] 0.09 | encorafenib -0.031 | [8] -0.012 | alisertib 0.015 | [9] -0.021 | gefitinib -0.004

TDRKH (UniProt Q9Y2W6)
inactive: vemurafenib 0.07 | [1] 0.055 | barasertib 0.031 | [2] -0.195 | volasertib -0.052 | [3] -0.003 | [4] -0.095 | [5] 0.058 | saracatinib -0.004 | sotrastaurin -0.039 | alvocidib -0.017 | Tubastatin A -0.064 | [6] 0.019 | defactinib 0.033 | [7] 0.042 | encorafenib 0.007 | [8] 0.008 | alisertib -0.049 | [9] 0.04 | gefitinib 0.001

TYW3 (UniProt Q6IPR3)
Sequence of UniProt Q6IPR3 (Q6IPR3 whole entry, looked up): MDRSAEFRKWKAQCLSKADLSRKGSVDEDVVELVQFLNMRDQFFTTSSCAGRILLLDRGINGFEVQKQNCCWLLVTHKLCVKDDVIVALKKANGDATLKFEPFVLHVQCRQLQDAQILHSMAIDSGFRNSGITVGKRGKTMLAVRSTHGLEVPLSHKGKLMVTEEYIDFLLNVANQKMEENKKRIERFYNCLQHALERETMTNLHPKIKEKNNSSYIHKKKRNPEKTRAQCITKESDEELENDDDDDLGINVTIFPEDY
inactive: vemurafenib 0.024 | [1] 0.017 | barasertib 0.017 | [2] 0.038 | volasertib -0.002 | [3] -0.02 | [4] -0.218 | [5] 0.031 | saracatinib -0.031 | sotrastaurin -0.003 | alvocidib -0.033 | Tubastatin A 0.014 | [6] -0.007 | defactinib -0.021 | [7] 0.061 | encorafenib 0.027 | [8] -0.064 | alisertib -0.03 | [9] 0.019 | gefitinib 0.01

TRAPPC9 isoform 2 (UniProt Q96Q05)
inactive: vemurafenib 0.053 | [1] 0.001 | barasertib 0.007 | [2] -0.004 | volasertib -0.059 | [3] 0.021 | [4] 0.011 | [5] 0.019 | saracatinib 0.005 | sotrastaurin -0.035 | alvocidib -0.017 | Tubastatin A -0.128 | [6] 0.002 | defactinib -0.011 | [7] -0.075 | encorafenib 0.022 | [8] -0.015 | alisertib -0.036 | [9] 0.021 | gefitinib -0.017

TOE1 (UniProt Q96GM8)
inactive: vemurafenib 0.052 | [1] 0.018 | barasertib -0.053 | [2] -0.051 | volasertib -0.031 | [3] -0.042 | [4] -0.022 | [5] -0.005 | saracatinib -0.029 | sotrastaurin 0.007 | alvocidib -0.01 | Tubastatin A -0.136 | [6] 0.027 | defactinib 0.019 | [7] -0.044 | encorafenib -0.034 | [8] 0.165 | alisertib -0.041 | [9] -0.011 | gefitinib -0.047

UBR3 isoform 4 (UniProt Q6ZT12)
Sequence of UniProt Q6ZT12 (Q6ZT12 whole entry, looked up): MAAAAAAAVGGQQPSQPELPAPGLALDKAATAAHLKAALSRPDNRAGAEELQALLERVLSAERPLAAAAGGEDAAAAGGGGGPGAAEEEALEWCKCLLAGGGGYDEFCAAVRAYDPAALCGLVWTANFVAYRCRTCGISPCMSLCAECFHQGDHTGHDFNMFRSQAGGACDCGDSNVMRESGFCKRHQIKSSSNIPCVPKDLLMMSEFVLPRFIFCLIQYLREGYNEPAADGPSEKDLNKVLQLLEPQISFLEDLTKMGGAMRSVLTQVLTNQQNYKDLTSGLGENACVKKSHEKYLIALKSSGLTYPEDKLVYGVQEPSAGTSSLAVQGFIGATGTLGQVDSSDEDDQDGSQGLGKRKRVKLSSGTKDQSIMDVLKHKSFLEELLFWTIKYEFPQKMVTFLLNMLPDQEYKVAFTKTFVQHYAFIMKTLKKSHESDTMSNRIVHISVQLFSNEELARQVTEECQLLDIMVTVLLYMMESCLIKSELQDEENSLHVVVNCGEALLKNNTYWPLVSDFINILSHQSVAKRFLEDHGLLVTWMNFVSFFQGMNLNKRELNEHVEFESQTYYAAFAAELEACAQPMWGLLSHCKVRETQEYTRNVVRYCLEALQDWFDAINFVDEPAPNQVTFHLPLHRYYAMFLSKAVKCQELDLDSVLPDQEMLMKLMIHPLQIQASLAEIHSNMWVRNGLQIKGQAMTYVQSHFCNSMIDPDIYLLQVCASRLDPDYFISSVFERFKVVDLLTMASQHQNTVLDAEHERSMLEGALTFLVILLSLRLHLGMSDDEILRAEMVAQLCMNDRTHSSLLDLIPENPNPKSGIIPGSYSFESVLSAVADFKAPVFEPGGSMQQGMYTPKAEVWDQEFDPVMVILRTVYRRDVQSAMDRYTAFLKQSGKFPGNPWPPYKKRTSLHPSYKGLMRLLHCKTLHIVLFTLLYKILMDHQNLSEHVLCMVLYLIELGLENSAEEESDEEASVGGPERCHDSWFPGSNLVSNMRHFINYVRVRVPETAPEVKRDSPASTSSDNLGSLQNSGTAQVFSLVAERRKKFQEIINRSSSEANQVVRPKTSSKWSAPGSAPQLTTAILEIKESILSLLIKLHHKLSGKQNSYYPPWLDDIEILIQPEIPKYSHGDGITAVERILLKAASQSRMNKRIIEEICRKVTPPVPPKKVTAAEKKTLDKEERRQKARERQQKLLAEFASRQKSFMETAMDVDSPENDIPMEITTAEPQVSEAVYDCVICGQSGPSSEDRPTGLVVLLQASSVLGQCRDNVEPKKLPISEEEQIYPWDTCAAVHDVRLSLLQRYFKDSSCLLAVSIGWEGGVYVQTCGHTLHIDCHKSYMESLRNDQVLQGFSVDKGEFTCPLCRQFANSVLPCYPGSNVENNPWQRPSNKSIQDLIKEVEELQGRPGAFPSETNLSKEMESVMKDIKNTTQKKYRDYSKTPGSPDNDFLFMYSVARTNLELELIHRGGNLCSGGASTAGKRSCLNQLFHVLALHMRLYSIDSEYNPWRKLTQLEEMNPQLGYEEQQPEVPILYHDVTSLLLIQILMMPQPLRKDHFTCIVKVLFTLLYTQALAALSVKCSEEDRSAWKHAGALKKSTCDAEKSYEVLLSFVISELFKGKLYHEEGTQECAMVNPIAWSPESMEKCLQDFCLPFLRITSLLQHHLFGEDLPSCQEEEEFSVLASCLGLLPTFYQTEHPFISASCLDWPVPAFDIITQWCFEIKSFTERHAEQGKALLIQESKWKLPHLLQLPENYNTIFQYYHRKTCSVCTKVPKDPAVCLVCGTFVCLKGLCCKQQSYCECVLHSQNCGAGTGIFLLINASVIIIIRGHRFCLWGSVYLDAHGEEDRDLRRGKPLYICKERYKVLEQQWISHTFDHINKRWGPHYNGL
inactive: vemurafenib 0.035 | [1] -0.001 | barasertib 0.026 | [2] -0.033 | volasertib -0.091 | [3] -0.011 | [4] -0.015 | [5] -0.044 | saracatinib 0.044 | sotrastaurin 0.009 | alvocidib 0.012 | Tubastatin A -0.155 | [6] 0.074 | defactinib -0.062 | [7] -0.03 | encorafenib -0.006 | [8] 0.054 | alisertib -0.005 | [9] 0.005 | gefitinib 0.018

TTL (UniProt Q8NG68)
Sequence of UniProt Q8NG68 (Q8NG68 whole entry, looked up): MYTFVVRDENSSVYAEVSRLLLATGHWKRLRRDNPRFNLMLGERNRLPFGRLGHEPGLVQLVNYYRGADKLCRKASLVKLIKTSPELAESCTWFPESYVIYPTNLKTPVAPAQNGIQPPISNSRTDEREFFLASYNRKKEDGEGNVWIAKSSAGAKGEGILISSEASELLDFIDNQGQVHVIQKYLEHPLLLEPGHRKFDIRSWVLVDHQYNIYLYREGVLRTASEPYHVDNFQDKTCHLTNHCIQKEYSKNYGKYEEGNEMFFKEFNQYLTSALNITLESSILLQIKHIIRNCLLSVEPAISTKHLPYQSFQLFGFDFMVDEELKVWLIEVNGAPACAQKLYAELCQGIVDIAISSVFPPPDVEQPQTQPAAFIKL
inactive: vemurafenib -0.066 | [1] 0.053 | barasertib 0 | [2] -0.231 | volasertib -0.116 | [3] 0.021 | [4] 0.009 | [5] -0.044 | saracatinib -0.068 | sotrastaurin 0.078 | alvocidib 0.112 | Tubastatin A -0.143 | [6] 0.015 | defactinib -0.065 | [7] 0.001 | encorafenib 0.079 | [8] 0.144 | alisertib -0.027 | [9] 0.019 | gefitinib 0.112

TRA2A (UniProt Q13595)
inactive: vemurafenib -0.197 | [1] -0.033 | barasertib -0.194 | [2] -0.037 | volasertib -0.052 | [3] 0.073 | [4] -0.023 | [5] 0.07 | saracatinib 0.074 | sotrastaurin 0 | alvocidib -0.007 | Tubastatin A -0.079 | [6] -0.033 | defactinib 0.171 | [7] 0.031 | encorafenib -0.017 | [8] 0.068 | alisertib -0.188 | [9] 0.017 | gefitinib 0.118

TP53RK (UniProt Q96S44)
Sequence of UniProt Q96S44 (Q96S44 whole entry, looked up): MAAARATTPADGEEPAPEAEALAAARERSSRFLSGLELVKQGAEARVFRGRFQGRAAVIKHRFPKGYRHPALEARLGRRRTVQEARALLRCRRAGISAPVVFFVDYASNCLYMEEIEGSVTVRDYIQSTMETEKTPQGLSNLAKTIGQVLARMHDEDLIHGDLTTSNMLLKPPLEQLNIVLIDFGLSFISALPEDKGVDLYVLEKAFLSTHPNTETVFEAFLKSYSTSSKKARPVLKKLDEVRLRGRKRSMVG
inactive: vemurafenib -0.018 | [1] 0.047 | barasertib 0 | [2] -0.058 | volasertib -0.002 | [3] 0.013 | [4] 0.025 | [5] -0.039 | saracatinib -0.049 | sotrastaurin -0.023 | alvocidib -0.012 | Tubastatin A 0.054 | [6] -0.037 | defactinib 0.019 | [7] -0.026 | encorafenib 0.028 | [8] 0.025 | alisertib 0.001 | [9] 0.002 | gefitinib -0.042

TBC1D2B (UniProt Q9UPU7)
Sequence of UniProt Q9UPU7 (Q9UPU7 whole entry, looked up): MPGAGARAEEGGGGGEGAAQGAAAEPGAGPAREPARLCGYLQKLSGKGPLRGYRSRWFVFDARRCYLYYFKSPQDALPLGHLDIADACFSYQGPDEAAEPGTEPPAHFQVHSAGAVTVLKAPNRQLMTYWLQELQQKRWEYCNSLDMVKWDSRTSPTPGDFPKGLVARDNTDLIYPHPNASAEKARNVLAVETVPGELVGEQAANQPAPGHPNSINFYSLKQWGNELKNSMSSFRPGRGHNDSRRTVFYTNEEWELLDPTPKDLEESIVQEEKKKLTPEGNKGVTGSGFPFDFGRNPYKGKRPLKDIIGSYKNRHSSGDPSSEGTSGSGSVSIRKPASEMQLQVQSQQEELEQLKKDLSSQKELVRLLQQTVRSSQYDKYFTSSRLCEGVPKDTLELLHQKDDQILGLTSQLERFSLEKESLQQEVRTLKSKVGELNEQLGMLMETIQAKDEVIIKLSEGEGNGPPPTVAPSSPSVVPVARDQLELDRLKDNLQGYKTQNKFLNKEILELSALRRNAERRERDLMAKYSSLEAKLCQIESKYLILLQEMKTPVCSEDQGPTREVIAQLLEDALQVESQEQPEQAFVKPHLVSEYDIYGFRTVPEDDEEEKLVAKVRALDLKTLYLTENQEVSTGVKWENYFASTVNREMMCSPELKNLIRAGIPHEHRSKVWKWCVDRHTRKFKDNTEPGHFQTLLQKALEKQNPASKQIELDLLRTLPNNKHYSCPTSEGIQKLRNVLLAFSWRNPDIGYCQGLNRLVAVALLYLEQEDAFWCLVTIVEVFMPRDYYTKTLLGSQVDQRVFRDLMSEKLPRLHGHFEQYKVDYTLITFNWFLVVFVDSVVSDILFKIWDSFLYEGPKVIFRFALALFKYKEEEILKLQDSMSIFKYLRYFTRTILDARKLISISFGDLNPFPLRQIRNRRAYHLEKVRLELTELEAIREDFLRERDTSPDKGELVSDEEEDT
inactive: vemurafenib 0.037 | [1] 0.014 | barasertib 0.001 | [2] 0.012 | volasertib -0.099 | [3] -0.018 | [4] 0.004 | [5] -0.041 | saracatinib 0.033 | sotrastaurin 0.062 | alvocidib -0.023 | Tubastatin A -0.157 | [6] 0.038 | defactinib 0.04 | [7] -0.047 | encorafenib 0.03 | [8] 0.063 | alisertib 0.011 | [9] 0.103 | gefitinib -0.001

TESC (UniProt Q96BS2)
active: barasertib 0.291
inactive: vemurafenib 0.045 | [1] 0.029 | [2] 0.047 | volasertib 0.036 | [3] -0.004 | [4] 0.109 | [5] -0.023 | saracatinib 0.063 | sotrastaurin 0.012 | alvocidib -0.037 | Tubastatin A 0.022 | [6] -0.008 | defactinib -0.007 | [7] -0.034 | encorafenib 0.033 | [8] -0.037 | alisertib -0.053 | [9] -0.058 | gefitinib 0.091

TSPAN13 (UniProt O95857)
inactive: vemurafenib -0.032 | [1] -0.03 | barasertib -0.033 | [2] 0.177 | volasertib 0.032 | [3] 0.046 | [4] 0.114 | [5] 0.059 | saracatinib 0.134 | sotrastaurin -0.154 | alvocidib -0.26 | Tubastatin A 0.046 | [6] -0.042 | defactinib 0.017 | [7] 0.299 | encorafenib -0.007 | [8] 0.049 | alisertib 0.003 | [9] 0.043 | gefitinib -0.003

UBP1 (UniProt Q9NZI7)
Sequence of UniProt Q9NZI7 (Q9NZI7 whole entry, looked up): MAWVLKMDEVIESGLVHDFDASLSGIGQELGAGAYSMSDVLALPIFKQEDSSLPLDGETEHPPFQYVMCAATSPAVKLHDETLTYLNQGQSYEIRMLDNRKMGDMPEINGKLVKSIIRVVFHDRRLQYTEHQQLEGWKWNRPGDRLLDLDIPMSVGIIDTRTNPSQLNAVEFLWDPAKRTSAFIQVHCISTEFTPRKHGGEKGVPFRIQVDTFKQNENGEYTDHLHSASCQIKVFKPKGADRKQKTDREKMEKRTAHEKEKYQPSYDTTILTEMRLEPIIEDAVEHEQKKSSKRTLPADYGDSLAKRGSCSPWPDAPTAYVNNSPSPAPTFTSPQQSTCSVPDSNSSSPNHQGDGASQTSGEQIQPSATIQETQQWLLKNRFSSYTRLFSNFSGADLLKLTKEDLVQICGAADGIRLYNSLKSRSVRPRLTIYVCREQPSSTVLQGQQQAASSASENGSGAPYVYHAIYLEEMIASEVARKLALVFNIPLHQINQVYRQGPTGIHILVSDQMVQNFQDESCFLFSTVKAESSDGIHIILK
inactive: vemurafenib -0.014 | [1] 0.117 | barasertib 0.008 | [2] 0.01 | volasertib -0.017 | [3] 0.007 | [5] -0.24 | saracatinib -0.008 | sotrastaurin -0.063 | alvocidib 0.049 | Tubastatin A -0.121 | [6] 0.058 | defactinib 0.077 | [7] 0.002 | encorafenib 0.115 | [8] 0.019 | alisertib 0.059 | [9] -0.011 | gefitinib -0.073
active: [4] 0.228

TPM4 (UniProt P67936)
Sequence of UniProt P67936 (P67936 whole entry, looked up): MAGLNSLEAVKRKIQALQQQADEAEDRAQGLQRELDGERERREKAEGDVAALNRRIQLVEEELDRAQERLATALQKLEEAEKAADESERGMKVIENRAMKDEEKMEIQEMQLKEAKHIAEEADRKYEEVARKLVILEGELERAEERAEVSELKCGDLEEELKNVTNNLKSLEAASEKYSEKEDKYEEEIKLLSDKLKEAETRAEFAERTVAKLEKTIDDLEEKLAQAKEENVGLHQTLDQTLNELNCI
inactive: vemurafenib -0.025 | [1] 0.009 | barasertib 0.047 | [2] 0.125 | volasertib 0.055 | [3] 0.018 | [4] 0.037 | [5] -0.007 | saracatinib 0.002 | sotrastaurin 0.013 | alvocidib -0.016 | Tubastatin A 0.074 | [6] -0.021 | defactinib 0.019 | [7] 0.022 | encorafenib 0.028 | [8] -0.028 | alisertib -0.105 | [9] 0.012 | gefitinib 0.033
